Source: PubChem (National Center for Advancing Translational Sciences (NCATS))
Rows were chosen to be rich in hits. Some 10% of all compounds tested hit in one or more screens of this group.
Pf growth 48h: P. falciparum growth inhibition at 48 hours (one generation); P. falciparum luciferase growth in erythrocytes, 48 h; Potency, µM (top dose mostly 28.7 µM), hits mostly inhibitors; actives 5.9% (n = 310,000); active = well fitted inhibition curve with a large enough effect; inconclusive = small, poorly fitted or top-dose-only effect, or another doubt; inactive = no such curve, though single readings can be large or run the other way
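Luciferase-expressing P. falciparum in infected erythrocytes (2% hematocrit, 0.1% parasitemia final) in RPMI 1640/0.5% Albumax were exposed to compound for 48 hours at 37 C, 5% CO2; growth read as luminescence.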
NS1 inh: influenza NS1 inhibition; Potency, µM (series often up to 46.1 µM); actives 0.4% (n = 270,000); AID 2326; note: actives are rising curves; nearly all actives have a fitted effect of over 50% in size
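A cell-based growth assay was used: compounds that relieve NS1-induced slow growth of budding yeast raise OD600. Assay medium was yeast nitrogen base with ammonium sulphate and -URA supplement, pH 6.0, with 2% galactose.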
SARS PLP yeast: blocks SARS-CoV papain-like protease in a yeast assay. S. cerevisiae expressing SARS-CoV PLpro, growth rescue. actives 0.19% (n = 330,000). Potency, µM (titrated, usually from 32.9 µM), hits mostly activators; note: nearly all actives have a fitted effect of over 55% in size
Pf growth 96h: P. falciparum growth inhibition at 96 hour, primary screen for plastid delayed-death inhibitors; P. falciparum luciferase reporter growth, 96 h; Potency, µM (doses to about 28.7 µM), actives largely listed as inhibitors; actives 6.9% (n = 320,000); AID 504834; active = well fitted inhibition curve with a large enough effect; inconclusive = small, poorly fitted or top-dose-only effect, or another doubt; inactive = no such curve, though single readings can be large or run the other way
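Plates of compound plus infected erythrocytes (2% hematocrit, 0.05% parasitemia final) incubate 96 hours, 37 C, 5% CO2. Detection reagent added; reduced luminescence from the parasites' luciferase reporter flags inhibition.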
Of the large screens only hits and unclear results are named; the others gave an inactive call. Unless noted, calls come from the whole dose curve.

CCOc1ccc(NC(=O)CN(C)C(=O)CN2C(=O)c3ccc([N+](=O)[O-])cc3C2=O)cc1OCC	none (no result: NS1 inh)
CC(=O)Nc1ccc(CN2CCCCCC2)cc1	none
Cc1ccc(S(=O)(=O)NC(=O)Nc2ccccc2)cc1	Pf growth 96h 6.6µM
O=C(N/N=C/c1[nH]c2ccccc2c1Cl)c1cccc(Br)c1	Pf growth 48h inconclusive, Pf growth 96h 12µM
Cc1ccc(NC(=O)c2cccc(S(=O)(=O)N3CCc4ccccc4C3)c2)nc1	Pf growth 48h 7.4µM, Pf growth 96h 9.3µM (no result: NS1 inh)
Cc1[nH]c(C)c(S(=O)(=O)N2c3ccccc3CC2C)c1C(=O)N1CCCCC1 (stereo unspecified)	Pf growth 96h 15µM
CC1=CC(=C(C#N)c2nc3ccccc3s2)C=C(C)N1CC1CCCO1 (stereo unspecified)	Pf growth 48h inconclusive, Pf growth 96h 2.94µM (no result: NS1 inh)
CCOC(=O)N1CCN(C(=O)Cc2ccc(-n3c(=O)[nH]c4ccccc4c3=O)cc2)CC1	Pf growth 96h 9.3µM
CC(C)C(=O)NCc1cc(-c2ccccc2)no1	Pf growth 96h 5.2µM
Cc1cc(Cl)cc(C)c1OCC(=O)N1CCN(c2ncccn2)CC1	Pf growth 48h inconclusive, Pf growth 96h inconclusive (no result: NS1 inh)
COc1cc(C)c(NC(=O)C(=S)NCCc2ccccc2)cc1C	Pf growth 96h 2.3µM
COc1ccc(S(=O)(=O)N2CCN(C(=O)c3sccc3-c3ccccc3)CC2)cc1	Pf growth 48h inconclusive, Pf growth 96h inconclusive (no result: NS1 inh)
CC1(C)CC(=O)c2sc(NS(=O)(=O)c3ccc(F)cc3)nc2C1	Pf growth 96h inconclusive
Cc1ccc(NC(=O)CNC(c2ccccc2)c2ccccc2)c(F)c1	Pf growth 96h inconclusive
CC(C)C[C@@H](N)C(=O)O	Pf growth 96h inconclusive (no result: NS1 inh, SARS PLP yeast)
Cc1ccc(Cl)cc1N1CCN(C(=O)C(C)n2ncn3cccc3c2=O)CC1 (stereo unspecified)	none
Cc1ccc(-c2cnc(C3CC3)o2)cc1S(=O)(=O)Nc1ccccc1	Pf growth 48h inconclusive, Pf growth 96h 15µM
CC(Sc1nnc(-c2cccs2)n1-c1ccccc1)C(=O)NCc1ccc2c(c1)OCO2 (stereo unspecified)	Pf growth 96h 10µM (no result: Pf growth 48h)
COc1ccc(CNC(=O)C2(CC3CC(c4ccccc4)=NO3)CCN(C(=O)C3CCCC3)CC2)cc1 (stereo unspecified)	Pf growth 48h inconclusive, Pf growth 96h 5.2µM
O=C(Cn1cnc2sc3c(c2c1=O)CCCC3)NCC(=O)Nc1ccc(F)cc1F	none
Fc1cc(NCc2ccccc2)nc(NCc2ccccc2)n1	Pf growth 96h inconclusive
COc1ccccc1NC(=O)C(=N\O)/C(C)=N/O	none
COc1cccc(CNC(=O)C2CCN(S(=O)(=O)c3ccc4c(c3)CC(C)N4C(C)=O)CC2)c1 (stereo unspecified)	Pf growth 48h inconclusive, Pf growth 96h inconclusive
CCn1c(O)c(/C=N/NC(=O)c2ccncc2)c(=O)[nH]c1=S	none
Cc1csc2nc(CN3CCN(CC(=O)N(C)C)CC3)cc(=O)n12	none
COc1cc(OC)cc(-c2c(-c3cccs3)c3cc(-c4ccc5c(c4)OCCO5)ccc3n2C)c1	Pf growth 48h 6.57µM, Pf growth 96h inconclusive (no result: NS1 inh)
O=C(Cc1ccc([N+](=O)[O-])cc1)Nc1cc(C(F)(F)F)cc(C(F)(F)F)c1	Pf growth 96h 15µM
CCOc1ccc2nc(NC3=NC(C)(C)C=C(C)N3)nc(C)c2c1	Pf growth 96h inconclusive (no result: Pf growth 48h)
Cc1ccc(N(CC(=O)NC2CCCCC2)S(=O)(=O)c2c(C)noc2C)cc1	none
CCOC(=O)/C(=N\Nc1ccc(Br)cc1)N1CCN(c2ccccc2OC)CC1	Pf growth 48h 14.7µM, Pf growth 96h inconclusive
COc1cc([C@H]2c3[nH]c4ccccc4c3C[C@H]3C(=O)N4[C@@H](c5cc(OC)c(OC)c(OC)c5)c5[nH]c6ccccc6c5C[C@H]4C(=O)N23)cc(OC)c1OC	Pf growth 48h 0.41µM, Pf growth 96h 0.47µM
O=C(Nc1ccc(F)cc1)c1ccc(Br)c(S(=O)(=O)N2CCOCC2)c1	Pf growth 48h inconclusive
COc1ccc(-c2csc3ncnc(N4CCN(c5ccccc5[N+](=O)[O-])CC4)c23)cc1	Pf growth 48h inconclusive, NS1 inh inconclusive, Pf growth 96h 9.3µM
COC(=O)CSc1nc2c(c(-c3ccco3)c1C#N)CCCC2	Pf growth 48h 1.9µM (no result: Pf growth 96h)
COc1cc(NC(=S)NCCc2ccccc2)c(OC)cc1NC(=O)C(C)C	Pf growth 96h inconclusive
